Results: PubChem BioAssay AID504692 (The Scripps Research Institute Molecular Screening Center, 2011)
Hit rate of the full screen: of about 340,000 compounds, about 2,000 (0.59%) were called active. The full list was thinned out, with actives kept by preference. A number with no mark means an inactive call. Rule as the data show it: active = activation mostly above about 9.5% (no sharp cut-off); inactive = mostly below about 7.6%.

Biological target: 5-hydroxytryptamine receptor 5A (Homo sapiens) (UniProt P47898)
Sequence (P47898 whole entry, looked up): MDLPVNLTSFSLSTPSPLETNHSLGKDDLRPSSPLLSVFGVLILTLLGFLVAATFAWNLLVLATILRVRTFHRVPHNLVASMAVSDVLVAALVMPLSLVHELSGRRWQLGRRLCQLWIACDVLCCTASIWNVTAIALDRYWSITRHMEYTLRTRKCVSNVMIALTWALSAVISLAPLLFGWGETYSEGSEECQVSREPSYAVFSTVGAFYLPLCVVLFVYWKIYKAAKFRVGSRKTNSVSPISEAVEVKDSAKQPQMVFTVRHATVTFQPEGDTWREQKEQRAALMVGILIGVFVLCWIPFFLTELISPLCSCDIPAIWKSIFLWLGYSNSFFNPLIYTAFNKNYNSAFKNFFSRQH
Assay: HTR5A agonists in luminescence cell assay, primary screen, counter-screen for OPRM1-OPRD1 heterodimer agonist project, full-deck HTS (AID 504692);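 also: 0% = cells with vehicle only and 100% = reference agonist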
Conditions: cell-based, at 9.3 µM, stronger effect = higher value

Structure (SMILES) | activation
CC(C)(C)NC(=O)COC(=O)c1cc(Cl)ccc1[N+](=O)[O-] | 7.24%
CC(C)OC(=O)c1ccc(NCc2cc(O)ccc2O)cc1Cl | 3.07%
O=S(=O)(NCc1cccnc1)c1ccc(Cl)nc1 | -5.88%
CCOC(=O)c1c(-c2cccc(C)c2)csc1NC(=O)c1c(-c2ccccc2)noc1C | -1.55%
O=C(Nc1nc(-c2ccco2)c(-c2ccco2)s1)c1ccco1 | 5.45%
COc1ccc(S(=O)(=O)NCc2ccc(C(=O)N(C)Cc3ccco3)cc2)cc1 | 6.7%
Cc1ccc(-c2csc(SCC(=O)Nc3cc(C)on3)n2)cc1 | 14.7% (active)
O=C(Cc1ccc(Br)cc1)N1CCN(c2ccccn2)CC1 | 0.82%
COc1ccc(N)c(C)c1 | 0.27%
Cc1cc(-c2ccc(C)c(S(=O)(=O)Nc3ccc(S(N)(=O)=O)cc3)c2)on1 | 1.19%
Cc1cc(C)c(C)c(S(=O)(=O)Nc2cccnc2)c1C | 13.8% (active)
O=C(CN1C(=O)C2C3C=CC(C3)C2C1=O)NCCc1ccccc1Cl (stereo unspecified) | -1.28%
Cc1ccc(C)c(NC(=O)CCC(=O)N/N=C2/CC(=O)CC(C)(C)C2)c1 | 0.95%
COc1cccc(/C=N/NC(=O)c2[nH]nc3c2CCc2ccccc2-3)c1O | 18.3% (active)
Nc1ccc2nn(-c3ccc(Cl)cc3)nc2c1 | 3.34%
CC1(C)C(C=C(Cl)Cl)C1C(=O)N(Cc1ccc(Cl)cc1)C1CCS(=O)(=O)C1 (stereo unspecified) | 0.53%
O=C(NCc1cccs1)c1cc(-c2ccccn2)nc2ccc(Br)cc12 | 12.8% (active)
Nn1c(SCC(=O)Nc2nccs2)nnc1-c1ccco1 | 2.08%
Cn1cc([N+](=O)[O-])c(C(=O)Nc2ccc3c(c2)OCCO3)n1 | -1.8%
COc1ccc(CN2CCN(C(=O)CCC(=O)Nc3nnc(C(C)C)s3)CC2)cc1F | 2.2%
O=C(N[C@@H](Cc1ccccc1)C(=O)OCc1ccccc1)c1nc[nH]c1C(=O)NC1CCNCC1 | -1.94%

Structure (SMILES) | activation
CCOC(=O)CC(=O)CSc1nc(-c2ccccc2)cc(-c2ccc(Cl)cc2)c1C#N | 10.7% (active)
Cc1ccc(CNC(=O)C2CCCN2C(=O)NCc2ccccc2)cc1 (stereo unspecified) | -0.36%
CCN(CC(=O)Nc1ccc(S(=O)(=O)N2CCCC2)cc1)CC(=O)Nc1cccc(OC)c1 | -2.62%
CC(C)(C)OC(=O)N1CCC(NC(=O)c2[nH]cnc2C(=O)N[C@@H](Cc2ccccc2)C(=O)OCc2ccccc2)CC1 | 38% (active)
CCOC(=O)C1C(c2ccc(O)cc2)NC(=O)NC1(O)C(F)(F)F (stereo unspecified) | 3.08%
CCc1c(C)c2c(C)[nH]nc2oc1=O | 2.29%
CSCCC(NS(=O)(=O)/C=C/c1ccccc1)C(=O)N1CCC(C)CC1 (stereo unspecified) | -0.99%
O=C(COc1ccccc1Cl)Nn1cnnc1 | 0.57%
Cc1ccc(-c2noc(CCC(=O)Nc3ccccc3N3CCN(C)CC3)n2)cc1 | -1.14%
NC(=O)c1ncn([C@@H]2O[C@H](CNCc3cnc(N4CCOCC4)s3)[C@@H](O)[C@H]2O)n1 | -1.96%
COc1ccc(C(=O)NCc2ccc(Cl)cc2)cc1S(=O)(=O)N1CCCC1 | -0.47%
Nc1ccc(C(=O)N2CCN(S(=O)(=O)c3ccc(Cl)cc3)CC2)cc1[N+](=O)[O-] | -1.02%
Cc1ccc(C(=O)NC2CCN(C(=O)Nc3ccc(F)cc3)CC2)cc1 | 4.38%
COc1cccc(CCNC(=O)COc2cccc3c2OC(C)(C)C3)c1 | 10.4% (active)
O=C(C1CCC(=O)N(C2CC2)C1)N1CCN(c2ccc(Cl)cc2)CC1 (stereo unspecified) | 0.66%
O=C(Cn1nnc(-c2ccccc2)n1)N/N=C/c1ccc(-c2ccc(Cl)cc2)o1 | 1.41%
CCOc1ccc(CN(Cc2ccco2)C(c2cccs2)c2nnnn2C(C)(C)C)cc1 (stereo unspecified) | -2.19%
CCOc1ccc(CN2CCN(Cc3ccc(C)o3)CC2CCO)cc1 (stereo unspecified) | -1.69%
Cc1cc(C)cc(C(=O)N(CCc2ccccc2)C2=CC3CCC(C2)N3C)c1 (stereo unspecified) | 7.8%
CN(CCC(=O)Nc1cc(S(=O)(=O)N(C)C)ccc1Cl)CC(=O)Nc1ccc(F)cc1 | 11.8% (active)
